# Measurements published in paper PMC7862700, “An all-to-all approach to the identification of sequence-specific readers for epigenetic DNA modifications on cytosine”.
# Columns and labels:
# Experiment in all cases: DAPPL (digital affinity profiling via proximity ligation, sequencing); 10 mM Tris-HCl pH 7.5, 50 mM NaCl, 1 mM DTT, 4% glycerol, room temperature, 30 min; GST-TFs on glutathione beads, 16-mer random dsDNA library, 0.1% formaldehyde crosslink after washing; high values mean tight binding
# Settings in all cases: protein: recombinant; tags: N-terminal GST; dsDNA, one strand shown
# ERF = target: T1, ERF (Homo sapiens, UniProt P50548 1-548)
# T1 sequence: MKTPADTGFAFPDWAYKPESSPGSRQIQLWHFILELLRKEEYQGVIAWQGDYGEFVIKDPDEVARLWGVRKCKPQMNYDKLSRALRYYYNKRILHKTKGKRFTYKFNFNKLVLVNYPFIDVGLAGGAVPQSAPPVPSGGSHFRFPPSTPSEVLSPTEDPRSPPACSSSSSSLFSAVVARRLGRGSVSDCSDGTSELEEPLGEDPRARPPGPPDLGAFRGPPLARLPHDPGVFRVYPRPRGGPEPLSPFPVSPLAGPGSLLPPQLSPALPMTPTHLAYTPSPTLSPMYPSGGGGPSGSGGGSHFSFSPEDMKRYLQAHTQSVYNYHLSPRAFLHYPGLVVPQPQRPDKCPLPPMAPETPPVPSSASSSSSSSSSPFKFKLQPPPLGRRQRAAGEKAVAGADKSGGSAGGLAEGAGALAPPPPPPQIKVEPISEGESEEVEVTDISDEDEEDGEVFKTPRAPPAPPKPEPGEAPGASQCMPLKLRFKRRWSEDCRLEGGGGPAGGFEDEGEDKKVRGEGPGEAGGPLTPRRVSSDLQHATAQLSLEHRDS
# In short: (§1)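 Pools of DNA-barcoded human transcription factors, expressed in yeast as GST fusions on glutathione beads and combined with a tag-only sample, were incubated with 200 nmole of a 16-mer random double-stranded DNA library. Incubation took 30 min at room temperature in Tris/NaCl/DTT/glycerol buffer and was followed by washing, 0.1% formaldehyde crosslinking, proximity ligation (BsaI/T4 ligase, 1 h, 37 °C), PCR amplification and sequencing on an Illumina NextSeq500. Binding signal is the ratio of a hexamer's read frequency for a factor to its frequency for the tag-only sample.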
# ETV3L = target: T2, ETV3L (Homo sapiens, UniProt Q6ZN32 1-361)
# T2 sequence: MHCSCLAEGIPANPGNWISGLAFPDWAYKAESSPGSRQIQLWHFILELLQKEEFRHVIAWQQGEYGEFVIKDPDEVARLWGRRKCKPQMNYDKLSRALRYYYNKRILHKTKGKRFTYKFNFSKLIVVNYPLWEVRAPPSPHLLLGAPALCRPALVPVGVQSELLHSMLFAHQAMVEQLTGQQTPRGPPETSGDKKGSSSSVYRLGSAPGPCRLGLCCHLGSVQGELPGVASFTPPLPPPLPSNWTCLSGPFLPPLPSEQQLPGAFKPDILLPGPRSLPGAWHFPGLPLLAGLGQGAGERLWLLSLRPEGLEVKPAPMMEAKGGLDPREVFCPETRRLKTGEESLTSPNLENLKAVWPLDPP
# In short: as §1
# ETS2 = target: T3, ETS2 (Homo sapiens, UniProt P15036 1-469)
# T3 sequence: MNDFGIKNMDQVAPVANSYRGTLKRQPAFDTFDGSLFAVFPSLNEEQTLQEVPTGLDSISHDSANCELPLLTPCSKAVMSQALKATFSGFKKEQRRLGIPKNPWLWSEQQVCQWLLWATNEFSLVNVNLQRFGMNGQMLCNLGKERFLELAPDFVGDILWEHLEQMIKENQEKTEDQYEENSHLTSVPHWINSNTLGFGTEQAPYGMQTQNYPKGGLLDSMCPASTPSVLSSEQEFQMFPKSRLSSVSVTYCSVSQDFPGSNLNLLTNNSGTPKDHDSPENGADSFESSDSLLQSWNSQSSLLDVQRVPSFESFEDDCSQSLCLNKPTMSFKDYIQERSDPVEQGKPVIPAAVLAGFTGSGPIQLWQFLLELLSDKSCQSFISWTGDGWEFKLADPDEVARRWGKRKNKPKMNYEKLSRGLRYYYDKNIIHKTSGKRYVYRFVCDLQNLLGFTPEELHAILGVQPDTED
# In short: as §1
# SPDEF = target: T4, SPDEF (Homo sapiens, UniProt O95238 1-335)
# T4 sequence: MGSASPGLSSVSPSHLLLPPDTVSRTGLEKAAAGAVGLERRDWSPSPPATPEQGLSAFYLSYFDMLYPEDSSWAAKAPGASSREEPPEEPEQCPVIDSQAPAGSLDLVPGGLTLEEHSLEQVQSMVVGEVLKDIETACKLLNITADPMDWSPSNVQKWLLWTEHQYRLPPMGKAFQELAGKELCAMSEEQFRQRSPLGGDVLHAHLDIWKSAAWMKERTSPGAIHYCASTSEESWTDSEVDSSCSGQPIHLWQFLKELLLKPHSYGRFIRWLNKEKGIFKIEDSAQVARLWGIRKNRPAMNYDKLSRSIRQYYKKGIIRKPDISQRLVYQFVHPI
# In short: as §1
# ETV7 = target: T5, ETV7 (Homo sapiens, UniProt Q9Y603 1-341)
# T5 sequence: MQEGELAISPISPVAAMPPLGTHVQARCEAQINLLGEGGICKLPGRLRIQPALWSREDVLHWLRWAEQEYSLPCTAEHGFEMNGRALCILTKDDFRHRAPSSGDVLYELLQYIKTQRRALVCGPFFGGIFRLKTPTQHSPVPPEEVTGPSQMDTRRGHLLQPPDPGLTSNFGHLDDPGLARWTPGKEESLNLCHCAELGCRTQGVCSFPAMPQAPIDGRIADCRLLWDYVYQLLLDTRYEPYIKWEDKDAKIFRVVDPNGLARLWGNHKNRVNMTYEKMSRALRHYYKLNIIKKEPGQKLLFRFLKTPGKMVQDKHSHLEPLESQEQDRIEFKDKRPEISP
# In short: as §1
# ELF5 = target: T6, ELF5 (Homo sapiens, UniProt Q9UKW6-2 1-255)
# T6 sequence: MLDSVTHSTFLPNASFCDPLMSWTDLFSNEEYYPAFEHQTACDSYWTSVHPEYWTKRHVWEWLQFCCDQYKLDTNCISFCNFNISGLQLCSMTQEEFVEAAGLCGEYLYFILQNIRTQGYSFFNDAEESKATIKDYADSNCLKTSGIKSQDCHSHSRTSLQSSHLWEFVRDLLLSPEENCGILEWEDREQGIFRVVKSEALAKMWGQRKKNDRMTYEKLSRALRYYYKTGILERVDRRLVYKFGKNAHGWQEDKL
# In short: as §1
# ETV3 = target: T7, ETV3 (Homo sapiens, UniProt P41162-2 1-143)
# T7 sequence: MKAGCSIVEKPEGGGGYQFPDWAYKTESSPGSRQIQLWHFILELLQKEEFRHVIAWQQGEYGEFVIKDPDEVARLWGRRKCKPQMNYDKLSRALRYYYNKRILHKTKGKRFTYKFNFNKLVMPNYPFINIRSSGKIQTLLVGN
# In short: as §1
# ETV6 = ETV6 (Homo sapiens, UniProt P41212 1-452)
# In short: as §1
# ETV6, sequence (P41212 whole entry): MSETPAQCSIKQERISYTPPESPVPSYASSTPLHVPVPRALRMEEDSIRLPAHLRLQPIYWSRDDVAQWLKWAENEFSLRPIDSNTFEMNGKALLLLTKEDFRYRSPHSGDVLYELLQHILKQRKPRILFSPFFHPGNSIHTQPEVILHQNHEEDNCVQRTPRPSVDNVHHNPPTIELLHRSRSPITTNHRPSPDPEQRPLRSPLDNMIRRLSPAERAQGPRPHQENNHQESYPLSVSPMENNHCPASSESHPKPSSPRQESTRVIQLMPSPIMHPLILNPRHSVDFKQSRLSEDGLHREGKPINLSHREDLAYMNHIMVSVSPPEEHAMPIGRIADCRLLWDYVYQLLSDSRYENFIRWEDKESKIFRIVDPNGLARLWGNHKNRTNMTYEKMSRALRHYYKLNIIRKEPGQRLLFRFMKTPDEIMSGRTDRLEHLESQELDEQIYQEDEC
Sequence,binding signal (ERF),binding signal (ETV3L),binding signal (ETS2),binding signal (SPDEF),binding signal (ETV7),binding signal (ELF5),binding signal (ETV3),binding signal (ETV6)
TAATAA,"1.28 fold enrichment (6-mer frequency, TF over GST control)","1.24 fold enrichment (6-mer frequency, TF over GST control)","1.21 fold enrichment (6-mer frequency, TF over GST control)","1.19 fold enrichment (6-mer frequency, TF over GST control)","1.14 fold enrichment (6-mer frequency, TF over GST control)","1.15 fold enrichment (6-mer frequency, TF over GST control)","1.11 fold enrichment (6-mer frequency, TF over GST control)","1.17 fold enrichment (6-mer frequency, TF over GST control)"
CTACTC,"1.48 fold enrichment (6-mer frequency, TF over GST control)","1.45 fold enrichment (6-mer frequency, TF over GST control)","1.34 fold enrichment (6-mer frequency, TF over GST control)","1.29 fold enrichment (6-mer frequency, TF over GST control)","1.13 fold enrichment (6-mer frequency, TF over GST control)","1.29 fold enrichment (6-mer frequency, TF over GST control)","1.25 fold enrichment (6-mer frequency, TF over GST control)","1.3 fold enrichment (6-mer frequency, TF over GST control)"
AATCTA,"1.25 fold enrichment (6-mer frequency, TF over GST control)","1.08 fold enrichment (6-mer frequency, TF over GST control)","1.16 fold enrichment (6-mer frequency, TF over GST control)","1.02 fold enrichment (6-mer frequency, TF over GST control)","1.13 fold enrichment (6-mer frequency, TF over GST control)","1.1 fold enrichment (6-mer frequency, TF over GST control)","1.05 fold enrichment (6-mer frequency, TF over GST control)","1.09 fold enrichment (6-mer frequency, TF over GST control)"
GCGATG,"1.38 fold enrichment (6-mer frequency, TF over GST control)","1.26 fold enrichment (6-mer frequency, TF over GST control)","1.35 fold enrichment (6-mer frequency, TF over GST control)","1.29 fold enrichment (6-mer frequency, TF over GST control)","1.31 fold enrichment (6-mer frequency, TF over GST control)","1.17 fold enrichment (6-mer frequency, TF over GST control)","1.28 fold enrichment (6-mer frequency, TF over GST control)","1.18 fold enrichment (6-mer frequency, TF over GST control)"
AAGATG,"1.18 fold enrichment (6-mer frequency, TF over GST control)","1.12 fold enrichment (6-mer frequency, TF over GST control)","1.16 fold enrichment (6-mer frequency, TF over GST control)","1.1 fold enrichment (6-mer frequency, TF over GST control)","1.12 fold enrichment (6-mer frequency, TF over GST control)","1.14 fold enrichment (6-mer frequency, TF over GST control)","1.09 fold enrichment (6-mer frequency, TF over GST control)","1.2 fold enrichment (6-mer frequency, TF over GST control)"
CTTATC,"1.12 fold enrichment (6-mer frequency, TF over GST control)","1.22 fold enrichment (6-mer frequency, TF over GST control)","1.12 fold enrichment (6-mer frequency, TF over GST control)","1.23 fold enrichment (6-mer frequency, TF over GST control)","1.1 fold enrichment (6-mer frequency, TF over GST control)","1.17 fold enrichment (6-mer frequency, TF over GST control)","1.15 fold enrichment (6-mer frequency, TF over GST control)","1.1 fold enrichment (6-mer frequency, TF over GST control)"
CTTCGT,"1.4 fold enrichment (6-mer frequency, TF over GST control)","1.32 fold enrichment (6-mer frequency, TF over GST control)","1.34 fold enrichment (6-mer frequency, TF over GST control)","1.25 fold enrichment (6-mer frequency, TF over GST control)","1.4 fold enrichment (6-mer frequency, TF over GST control)","1.3 fold enrichment (6-mer frequency, TF over GST control)","1.31 fold enrichment (6-mer frequency, TF over GST control)","1.31 fold enrichment (6-mer frequency, TF over GST control)"
